Results filed as inconclusive are left out. Unless noted, the call rests on the fitted dose curve; in most records, active means well fitted curve in either direction with a large enough effect (not every such curve was filed as active); inconclusive means small, poorly fitted or top-dose-only effect, or another doubt; inactive means flat fitted curve, though single readings scatter.
Test system: not listed separately
Experiment: Stat Signaling Pathway (AID 446);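 further: ME-180 cervical cancer cells given 40 pM IL-6 alongside compound; SIE-controlled beta-lactamase reporter measured as 460/530 nm FRET emission ratio; on the % scale 0 is the no-effect control and ±100 the full control effect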
Conditions: ME-180 SIE beta-lactamase reporter, IL-6 stimulated, 5 h; at 17.2 µM (top of the series) unless noted
Outline: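 ME-180 cells carrying a SIE-driven beta-lactamase reporter are stimulated with 40 pM IL-6 for 5 h at 37C in the presence of compound. The 460/530 nm FRET substrate ratio is read after 2.5 h at RT. Data are normalised to 300 pM IL-6 and to 125 nM JAK inhibitor controls.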

activity, negative = inhibition, inactive:
COC(=O)C(NC(C)=O)(Nc1ccc(Br)cn1)C(F)(F)F (stereo not given) -10.2%
CCCOc1cccc(C2/C(=C(/O)c3ccccc3)C(=O)C(=O)N2CCN(C)C)c1 (stereo not given) 0.936%
Nn1c(SCC(=O)Nc2ccc3c(c2)OCCO3)nnc1C(F)(F)F 9.15%
CCOc1nc(SC(C(C)=O)C(=O)Nc2ccccc2)nc(N(C)C)n1 (stereo not given) 72.5%
CCOC(=O)c1[nH]c2ccc(OC)cc2c1NC(=O)CCN1CCCC(C)C1 (stereo not given) 3.31%
COc1ccc(/C(O)=C2/C(=O)C(=O)N(CCCN(C)C)C2c2ccccc2)cc1Cl (stereo not given) 12.1%
CC(C(=O)N1CCOCC1)N1C(=O)c2ccccc2C1=O (stereo not given) 10.1%
c1coc(CNc2ncnc3ccccc23)c1 -18.3%
CC(=O)OCc1c(COC(C)=O)[n+](=O)c2ccccc2n1[O-] 0.487%
COc1cccc(OC)c1OCCN1CCN(C(=O)c2ccco2)CC1 11.8%
CCc1ccc2c(c1)C(C)=CC(C)(C)N2 -8.11%
COC(=O)/C=c1/s/c(=C(\C#N)C(=O)NCc2ccco2)n(-c2ccccc2)c1=O 5.13%
CN(C)CC(O)COc1ccc(-c2ccc(C#N)cc2)cc1 (stereo not given) 2.27%
COc1cccc(C(=O)N2CCN(S(=O)(=O)Cc3ccccc3)CC2)c1OC -3.28%
Cn1c(=O)c2c(nc(OCc3cccnc3)n2Cc2ccccc2)n(C)c1=O -1.88%
O=C(c1cncc(Br)c1)N1CCCc2ccccc21 -1.14%
CCOC(=O)CNS(=O)(=O)c1cc(-c2nn(C)c(=O)c3ccccc23)ccc1C -5.95%
COC(=O)c1ccccc1N1C(=O)[C@@H]2C(c3ccc(Br)cc3)=NO[C@@H]2C1=O 7.92%
CCOC(=O)CSc1nc(N(C)C)nc(N(C)C#N)n1 -0.469%
O=C(O)c1c[nH]c2ccc(S(=O)(=O)N3CCOCC3)cc12 6.65%
COC(=O)c1sccc1NC(=O)c1c(C)cc(=O)oc1C -6.64%
Cc1cc(=O)n(CCC(=O)O)c2ccccc12 3.32%
CCOC(=O)C1=C(c2ccccc2)NC(SCC(=O)Nc2ccccc2C)=C(C#N)C1c1ccco1 (stereo not given) -9.31%
O=S(=O)(c1ccc2ccccc2c1)N(CC(O)CN1CCOCC1)c1ccccc1 (stereo not given) -7.59%
CC1CN(C2CCN(S(=O)(=O)c3ccccc3)CC2)CC(C)O1 (stereo not given) 2.46%
CC1(C)NC(=O)N(CC(O)COc2ccccc2C(=O)Nc2ccccc2)C1=O (stereo not given) 3.3%
CN1CCN(/C=N/c2sc3c(c2C#N)CCCCC3)CC1 -3.82%
N/C(CCN1CCOCC1)=N/O -0.113%
C=C(Br)Cn1c(CCCC)nc2ccccc21 4.16%
O=C(O)c1ccc(COCC(F)(F)C(F)F)o1 2.03%
C=CCn1c(SCc2c(F)c(F)c(F)c(F)c2F)nc(O)cc1=O -10.5%
CC1(C)CC(=O)C(C=N)=C(O)C1 2.78%
COCCN(Cc1ccccc1)P(=O)(O)c1ccccc1OCC(=O)O 2.47%
COc1cc(-c2nn3c(-c4ccco4)nnc3s2)cc(OC)c1OC -1.97%
COc1cccc(OC)c1C(=O)N1CCN(S(=O)(=O)c2ccc(C)cc2)CC1 6.68%
CC(NC(=O)NCCCC(=O)O)(C(F)(F)F)C(F)(F)F 1.17%
CC(C)OC(=O)CC1=NC(=O)CS1 9.47%
Cc1cc(=O)oc2c(CN3CCN(C)CC3)c(O)c(Cl)cc12 9.62%
Cc1nnc2n(-c3ccccc3)c(=O)c3c4c(sc3n12)CCCC4 10.4%
Cn1c(O)c(C=Nc2ccc(Cc3ccncc3)cc2)c(=O)n(C)c1=O -1.74%

Molecular target: Glucocorticoid receptor (Homo sapiens) (UniProt P04150)
Experiment: GR-GFP Redistribution (AID 450;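 active means compounds whose dose series gives a full or clear partial fitted curve of increased nuclear translocation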; further: potency means the concentration at half of the fitted maximal effect)
Conditions: U2OS GR-GFP nuclear translocation, laser cytometry, 2 h; series mostly up to 20.6 µM

Glucocorticoid receptor (Homo sapiens), sequence (P04150 whole entry, looked up): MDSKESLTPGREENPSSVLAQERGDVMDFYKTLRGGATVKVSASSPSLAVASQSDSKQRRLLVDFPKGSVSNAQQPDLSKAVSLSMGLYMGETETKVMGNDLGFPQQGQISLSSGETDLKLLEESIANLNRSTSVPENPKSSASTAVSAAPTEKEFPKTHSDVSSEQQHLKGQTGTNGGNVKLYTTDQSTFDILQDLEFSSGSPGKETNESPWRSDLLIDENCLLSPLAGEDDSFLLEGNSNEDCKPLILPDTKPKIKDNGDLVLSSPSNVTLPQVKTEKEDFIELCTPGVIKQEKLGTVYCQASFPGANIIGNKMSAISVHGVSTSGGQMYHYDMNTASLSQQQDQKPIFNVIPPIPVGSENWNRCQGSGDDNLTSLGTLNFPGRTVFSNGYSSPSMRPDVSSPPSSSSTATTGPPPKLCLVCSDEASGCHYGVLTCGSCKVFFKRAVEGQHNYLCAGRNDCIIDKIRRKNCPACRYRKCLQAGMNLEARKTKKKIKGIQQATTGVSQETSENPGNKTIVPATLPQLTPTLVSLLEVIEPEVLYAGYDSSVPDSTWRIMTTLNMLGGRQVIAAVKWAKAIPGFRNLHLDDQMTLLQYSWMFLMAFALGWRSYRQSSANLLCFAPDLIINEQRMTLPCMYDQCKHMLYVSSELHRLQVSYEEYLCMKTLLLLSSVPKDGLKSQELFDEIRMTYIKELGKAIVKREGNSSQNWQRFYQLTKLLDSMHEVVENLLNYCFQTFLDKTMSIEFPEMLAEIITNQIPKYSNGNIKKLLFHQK

Potency, inactive:
COC(=O)C(NC(C)=O)(Nc1ccc(Br)cn1)C(F)(F)F (stereo not given) > 20.6 µM
CCCOc1cccc(C2/C(=C(/O)c3ccccc3)C(=O)C(=O)N2CCN(C)C)c1 (stereo not given) > 20.6 µM
Nn1c(SCC(=O)Nc2ccc3c(c2)OCCO3)nnc1C(F)(F)F > 20.6 µM
CCOc1nc(SC(C(C)=O)C(=O)Nc2ccccc2)nc(N(C)C)n1 (stereo not given) > 20.6 µM
CCOC(=O)c1[nH]c2ccc(OC)cc2c1NC(=O)CCN1CCCC(C)C1 (stereo not given) > 20.6 µM
COc1ccc(/C(O)=C2/C(=O)C(=O)N(CCCN(C)C)C2c2ccccc2)cc1Cl (stereo not given) > 20.6 µM
CC(C(=O)N1CCOCC1)N1C(=O)c2ccccc2C1=O (stereo not given) > 20.6 µM
c1coc(CNc2ncnc3ccccc23)c1 > 20.6 µM
CC(=O)OCc1c(COC(C)=O)[n+](=O)c2ccccc2n1[O-] > 20.6 µM
COc1cccc(OC)c1OCCN1CCN(C(=O)c2ccco2)CC1 > 20.6 µM
CCc1ccc2c(c1)C(C)=CC(C)(C)N2 > 20.6 µM
COC(=O)/C=c1/s/c(=C(\C#N)C(=O)NCc2ccco2)n(-c2ccccc2)c1=O > 20.6 µM
CN(C)CC(O)COc1ccc(-c2ccc(C#N)cc2)cc1 (stereo not given) > 20.6 µM
COc1cccc(C(=O)N2CCN(S(=O)(=O)Cc3ccccc3)CC2)c1OC > 20.6 µM
Cn1c(=O)c2c(nc(OCc3cccnc3)n2Cc2ccccc2)n(C)c1=O > 20.6 µM
O=C(c1cncc(Br)c1)N1CCCc2ccccc21 > 20.6 µM
CCOC(=O)CNS(=O)(=O)c1cc(-c2nn(C)c(=O)c3ccccc23)ccc1C > 20.6 µM
COC(=O)c1ccccc1N1C(=O)[C@@H]2C(c3ccc(Br)cc3)=NO[C@@H]2C1=O > 20.6 µM
CCOC(=O)CSc1nc(N(C)C)nc(N(C)C#N)n1 > 20.6 µM
O=C(O)c1c[nH]c2ccc(S(=O)(=O)N3CCOCC3)cc12 > 20.6 µM
COC(=O)c1sccc1NC(=O)c1c(C)cc(=O)oc1C > 20.6 µM
Cc1cc(=O)n(CCC(=O)O)c2ccccc12 > 20.6 µM
CCOC(=O)C1=C(c2ccccc2)NC(SCC(=O)Nc2ccccc2C)=C(C#N)C1c1ccco1 (stereo not given) > 20.6 µM
O=S(=O)(c1ccc2ccccc2c1)N(CC(O)CN1CCOCC1)c1ccccc1 (stereo not given) > 20.6 µM
CC1CN(C2CCN(S(=O)(=O)c3ccccc3)CC2)CC(C)O1 (stereo not given) > 20.6 µM
CC1(C)NC(=O)N(CC(O)COc2ccccc2C(=O)Nc2ccccc2)C1=O (stereo not given) > 20.6 µM
CN1CCN(/C=N/c2sc3c(c2C#N)CCCCC3)CC1 > 20.6 µM
N/C(CCN1CCOCC1)=N/O > 20.6 µM
C=C(Br)Cn1c(CCCC)nc2ccccc21 > 20.6 µM
O=C(O)c1ccc(COCC(F)(F)C(F)F)o1 > 20.6 µM
C=CCn1c(SCc2c(F)c(F)c(F)c(F)c2F)nc(O)cc1=O > 20.6 µM
CC1(C)CC(=O)C(C=N)=C(O)C1 > 20.6 µM
COCCN(Cc1ccccc1)P(=O)(O)c1ccccc1OCC(=O)O > 20.6 µM
COc1cc(-c2nn3c(-c4ccco4)nnc3s2)cc(OC)c1OC > 20.6 µM
COc1cccc(OC)c1C(=O)N1CCN(S(=O)(=O)c2ccc(C)cc2)CC1 > 20.6 µM
CC(NC(=O)NCCCC(=O)O)(C(F)(F)F)C(F)(F)F > 20.6 µM
CC(C)OC(=O)CC1=NC(=O)CS1 > 20.6 µM
Cc1cc(=O)oc2c(CN3CCN(C)CC3)c(O)c(Cl)cc12 > 20.6 µM
Cc1nnc2n(-c3ccccc3)c(=O)c3c4c(sc3n12)CCCC4 > 20.6 µM
Cn1c(O)c(C=Nc2ccc(Cc3ccncc3)cc2)c(=O)n(C)c1=O > 20.6 µM
